Pf Dd2 growth: qHTS Primary assay for Inhibitors of Plasmodium falciparum Dd2 growth in vitro; P. falciparum Dd2 growth, SYBR Green, 72 h; Potency, µM (doses to about 28.9 µM), for inactives: at the top dose activity, negative = inhibition, usual class: inhibitors; actives 4.3% (n = 120,000); active = well fitted inhibition curve with a large enough effect;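 note: plate controls were DMSO vehicle for no effect and reference drug for full effect; nearly all actives have a fitted effect of over 65% in size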
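Readout: SYBR Green fluorescence, 485 nm excitation, 535 nm emission, after ~16 h lysis at 37C. Before that, Dd2-infected red cells (2.5% hematocrit) grew 72 h with compound, 29 uM top final concentration.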
* marks the source's active call; other numbers are inactive results; i = inactive; [ ] = another dose, or the depositor's remark. The full list was thinned out, with hits kept by preference. Potency is the fitted concentration of half-maximal effect.

SMILES	Pf Dd2 growth
OCC1(O)CCCN(Cc2cnc(NCc3ccccc3)nc2)C1 (stereo not drawn)	-5%
Cc1ccc(C)c(N2CCN(C(=O)c3ccc4[nH]c(C)c(C)c4c3)CC2)c1	-8%
COc1ccc(CN2C[C@@H]3C(=O)N(Cc4ccc5c(c4)OCO5)C(=O)[C@@H]3C2)c(OC)c1	i
CS(=O)(=O)N(C1CCOCC1)C1CN(C(=O)c2n[nH]c3ccccc23)C1	8%
COc1ccc(NC(=O)c2ccc3c(c2)OCCN(CCC(F)(F)F)C3)c(F)c1	-23%[44.1 µM]
COc1ccc(OC2CN(C(=O)c3ccc(C(F)(F)F)cc3)C2)cc1	60%
CC(C)CCN1CCC(N2CCN(S(=O)(=O)c3ccc(Cl)cc3)CC2)C1=O (stereo not drawn)	0%
CCn1cc(CN2CCC3(CC2)CC(O)CCO3)c2cc(OC)ccc21 (stereo not drawn)	-25%
Cc1c(C(=O)Nc2cccc(C(F)(F)F)c2)sc2nc3n(c(=O)c12)CCCC3	10µM*
CCC(=O)N1Cc2ccccc2CC2(CCCN(CC3CCNCC3)C2)C1 (stereo not drawn)	-2%
Cc1cccc(C)c1NC(=O)c1ccc2c(c1)N(Cc1cccc(Cl)c1)C(=O)c1ccccc1S2=O (stereo not drawn)	-16%
CCc1nc2c(c(-c3ccc(OC)cc3)n1)CCN([S+](=O)([O-])c1c(C)noc1C)CC2	23%
CN(Cc1nc(C2CC2)no1)C(=O)c1cc(Cn2ccc3ccccc32)[nH]n1	-3%
CC(=O)N1CCN(C(=O)C[C@@H]2c3nc(NC(=O)C4CCC4)sc3C[C@@H]3[C@](C)(CO)[C@H](O)CC[C@]32C)CC1	-22%
COc1cc(OCc2ccccc2)ccc1CN1C[C@@H]2CCN[C@@H]2C1	10µM*
Cc1cc(C(=O)N2CCN(c3ccc(F)cc3)CC2)c2c(C)nn(-c3cccc(Cl)c3C)c2n1	25%
Cc1cc(Cl)ccc1S(=O)(=O)N(C)CC1CCOCC1	15%
COc1ccc(C(=O)N2C3CCCC2CC(=O)C3)cc1	0%[44.1 µM]
Cc1nn2c(c1-c1ccccc1OCc1ccccc1)N(C(=O)C(C)C)CCC2	i
Cn1c([C@H]2CCN(C(=O)COc3ccccc3)C2)nc2ccccc21	-18%[44.1 µM]
O=c1cc(-c2ccccc2)c2ccc3c(c2o1)CN(Cc1ccccc1)CO3	1µM*
Cc1ccccc1Nc1c(-c2ccccc2O)nc2sccn12	i
CCCN(C(=O)c1cc2ccc3cccnc3c2[nH]1)c1ccc(F)cc1	-19%
Cc1ccc(C2CCN(C(=O)c3cnn(-c4ccc(C)cc4)c3C3CCN(C(=O)OC(C)(C)C)CC3)C2)cc1 (stereo not drawn)	-24%
CC(C)(C)CN1CCC2(Cc3ccccc3CNC2=O)C1 (stereo not drawn)	-25%[44.1 µM]
SMILES	Pf Dd2 growth
Cc1noc(C)c1S(=O)(=O)N1CCC(c2noc(-c3cccnc3)n2)C1 (stereo not drawn)	i[5.79 µM]
Cc1ccc(N2CCN(C(=O)c3cnn(-c4ccc(C)c(C)c4)c3C3CCNCC3)CC2)c(C)c1	5.6µM*
O=C(NCCCc1ccccc1)C1CCN(C(=O)c2ncn3c2COC(c2ccccc2)C3)CC1 (stereo not drawn)	-4%
COc1ccc(NC(=O)N2CCC(c3noc(-c4cccnc4)n3)C2)cc1 (stereo not drawn)	i[5.79 µM]
Cc1c(C#N)c2ccccc2n1CC(=O)NC1CCOC2(CCOCC2)C1 (stereo not drawn)	-11%
CCOC(=O)N1CCc2c(sc(NCc3cccc(F)c3)c2C(=O)Nc2ccc(OCC)cc2)C1	13µM*
COc1ccc(-c2noc(-c3ccc(NC(C)c4ccccc4)c([N+](=O)[O-])c3)n2)cc1OC (stereo not drawn)	2%
C=CCC1(C(=O)O)CCCN(Cc2cc3c(cc2OC)OCO3)C1 (stereo not drawn)	-12%
CNC(=O)c1ccc(CNc2nc(CCN)nc3sc(C)c(C)c23)o1	10µM*
CCc1nc2c(c(-c3ccc(Cl)cc3)n1)CN(C(=O)Cc1cccc(Cl)c1)CC2	4.5µM*
Cc1cnc(C(=O)N2[C@@H]3CC[C@H]2CC(NC(=O)c2ccc(F)cc2)C3)cn1 (stereo partly drawn)	-7%
O=C1c2cnc(-c3cccc(CO)c3)nc2OCCN1c1cccc(C(F)(F)F)c1	14µM*
CCC(=O)N1CCc2cc(Br)cc(S(=O)(=O)CCC(=O)NCCc3ccccc3)c21	-3%
COc1ccccc1-c1cccc(COc2ccc3c(cnn3CC[S+](C)(=O)[O-])c2)c1	-29%[44.1 µM]
COc1cc(OC)cc(C(=O)Nc2ccc3c(c2)n(C)c(=O)c(=O)n3C)c1	24%
COCCNc1ncnc2c1CN(C1CNC1)C(=O)CN2C	7%
COCCOc1ccc(-c2noc([C@@H]3CCCN3Cc3c[nH]c4ccccc34)n2)cn1	i
Cc1ccc(C)c(CSc2nc(-c3ccccc3F)nc3c2Cc2c(CO)cnc(C)c2O3)c1	8.9µM*
C#CCN(C)Cc1nc(C2(O)CCN(C)CC2)cs1	1%[44.1 µM]
c1ccc(CN2CC(Oc3ccc4c(c3)OCO4)C2)cc1	-12%[44.1 µM]
COc1ccccc1OCC(=O)NC1CC(=O)N(Cc2ccccc2Cl)C1 (stereo not drawn)	-18%
CC(C)Cc1cc(C(=O)N[C@H](C2CCNCC2)C2CC(O)C2)nc(N)n1 (stereo partly drawn)	3%
CN1C(=O)COC[C@@H]1[C@H](O)c1ccc(NC(=O)C2CCC2)cc1	i
CN1CCN(C(=O)c2ccc3c(c2)N(Cc2ccc(C(F)(F)F)cc2)C(=O)c2ccccc2S3)CC1	0.4µM*
CCCn1c(C)cnc1C1CCN(S(=O)(=O)c2cc(OC)ccc2OC)C1 (stereo not drawn)	3.5µM*
SMILES	Pf Dd2 growth
CCOc1ccc(C(=O)Nc2ccc(-n3nncc3-c3ccc(OC)cc3)cc2)cc1	92%
O=C(Nc1cccc(-c2nc3cc(Cl)ccc3o2)c1)c1cc([N+](=O)[O-])ccc1N1CCOCC1	i
CCOC(=O)C1CCN(C(=O)c2ccc3c(=O)n4nc(Nc5ccccc5)sc4nc3c2)CC1	-18%
Cc1cn2nc(C(=O)N3CCC(NC(=O)c4cccc(Cl)c4)CC3)cc2c(=O)[nH]1	i
O=C(NCc1ccc2c(c1)CCCO2)c1ccc(C2CCNC2)cc1 (stereo not drawn)	-17%
COc1ccc(Nc2nnc(-c3ccc(C)c(S(=O)(=O)N4CCN(C)CC4)c3)c3ccccc23)cc1	8.9µM*
COc1cc2c(C(=O)N(C)c3cccc(C(F)(F)F)c3)cn(CC(C)C)c(=O)c2cc1OC	-17%
Cc1ccccc1-c1nccc2c(=O)cc(C3=CCOCC3)oc12	10µM*
CCNC(=O)c1ccc(-n2c(-c3ccccc3)cc3c2CCCCC3)cc1	-2%
COc1cccc([C@@H]2CCN(Cc3[nH]c4ccccc4c3C)C[C@H]2O)c1	0.89µM*
COc1ccc(CCN2C(=O)N(c3ccc(F)cc3)C(=O)C2CC(=O)Nc2ccccc2)cc1OC (stereo not drawn)	i
Cc1ccc(-n2nc(C)c3c(C(=O)O)cc(C)nc32)cc1	5%
COCCN1C(=O)c2cccn2CC1CNC(=O)c1ccc(C)nc1 (stereo not drawn)	-15%

Screening data (PubChem)
